IMPase Li cell: membrane-permeable IMPase blocker, potentiated with lithium. CHO-M1 cells, IP1 TR-FRET (IP-One), carbachol + lithium. Potency, µM (top dose mostly 59.4 µM), hits mostly inhibitors. 210,000 tested, 0.35% active;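 further: IP1 builds up when IMPase is blocked and the TR-FRET signal falls; nearly all actives have a fitted effect of over 50% in size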
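IP1 accumulation measured by competitive TR-FRET in lysed CHO-M1 cells after 30 min compound exposure at 37C, with a small lithium addition to potentiate weak responses. Hill-equation AC50 from ratio and donor-channel data.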
HPGD block: blocks human HPGD enzyme activity | P15428 | purified HPGD, NADH fluorescence kinetic, PGE2 substrate | Potency, µM, actives largely listed as inhibitors | 150,000 tested, 4.3% active | AID 894; active means well fitted inhibition curve with a large enough effect, not every such curve was filed as active; inconclusive means small, poorly fitted or top-dose-only effect, or another doubt; inactive means no such curve, though single readings can be large or run the other way
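20 nM HPGD preincubated 15 min at room temperature with compound in 50 mM Tris-HCl pH 8, 0.01% Tween 20. Started with 1 mM NAD+ and 30 uM prostaglandin E2; NADH fluorescence (360/450 nm) read 5 times over 30-s intervals, last minus first.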
ALDH1A1 inh: blocks purified human ALDH1A1 activity; P00352; Purified ALDH1A1, NADH fluorescence, propionaldehyde substrate; Potency, µM (doses to about 75.3 µM), hits mostly inhibitors; 220,000 tested, 7.3% active; AID 1030; active means well fitted inhibition curve with a large enough effect, not every such curve was filed as active; inconclusive means small, poorly fitted or top-dose-only effect, or another doubt; inactive means no such curve, though single readings can be large or run the other way
12-hLO inh: 12-hLO (ALOX12) enzyme inhibition; P18054; purified 12-hLO, xylenol orange hydroperoxide absorbance; Potency, µM (highest dose often 57.1 µM), usual class: inhibitors; 150,000 tested, 0.12% active; AID 1452; further: nearly all actives have a fitted effect of over 55% in size
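Hydroperoxide formation by human 12-lipoxygenase from 40 uM arachidonic acid was followed colorimetrically via ferric-xylenol orange complex, using the 573/405 nm absorbance ratio. Enzyme concentration was 150 nM, with 30 min reaction at room temperature.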
PNC inhibitor: inhibitors of perinucleolar compartment assembly; PC3M PTB-GFP, PNC prevalence imaging, 16 h; active compounds read low; activity change (PNC), negative = inhibition, % at 10 µM; 140,000 tested, 3.1% active; AID 2417;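 active means readout at or below -70, meaning at least 70% loss of cells showing the perinucleolar compartment, a nuclear body marking cancer cells; inconclusive means readout between -30 and a set limit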
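PC3M cells stably expressing PTB-GFP, 750–1000 cells/well, treated 16 h at 37 °C with compound (23 nl of library stock), in duplicate. After paraformaldehyde fixation and Hoechst stain, imaged at 20x; PNC prevalence scored by image analysis.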
IMPase inh: cell-permeable inhibitors of inositol monophosphatase (IMPase) | P97697 | CHO-M1 cells, IP1 accumulation, HTRF TR-FRET ratio | inhibition (IP1 accumulation), % at 46.1 µM | 120,000 tested, under 10 active | AID 901; active means well fitted curve in the direction sought with a large enough effect in the signal ratio, not every such curve was filed as active; inconclusive means small, poorly fitted or top-dose-only effect, or a change in a side signal; inactive means no such curve, though single readings can be large or run the other way; the % refers to the signal ratio;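 further: cells stimulated with carbachol in lithium chloride buffer; higher means more IMPase inhibition seen as more IP1 and lower FRET ratio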
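Measured: the HTRF emission ratio (665/620 nm) plus the 620 nm donor channel, each fitted to the Hill equation to give AC50. Cells were CHO-M1 given compounds up to 46 uM and a 30 min carbachol stimulation at 37C.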
Hits are given with their value; – = inactive; ? = inconclusive; · = no result given; [ ] = dose if it differs, or a comment. Shown are actives, neighbours in structure and some others; about 11% of the full set was active somewhere. Unless noted, the call rests on the fitted dose curve; in most records, active means well fitted curve in the direction sought with a large enough effect; inconclusive means small, poorly fitted or top-dose-only effect, or another doubt; inactive means no such curve, though single readings can be large; an effect the other way counts as inactive or inconclusive.

SMILES	IMPase Li cell	HPGD block	ALDH1A1 inh	12-hLO inh	PNC inhibitor	IMPase inh
CS(=O)(=O)Nc1nnc(Cc2ccccc2)s1	–	–	–	–	-100	?
CCOC(=O)c1cnc(N(C)C)nc1SC(=N)N	–	–	?	–[11.4 µM]	·	·
COC1OC(CO)C(OC2OC(C(=O)O)C(OC3OC(COS(=O)(=O)O)C(OC4OC(C(=O)O)C(OC5OC(CO)C(OC6OC(C(=O)O)C(OC7OC(COS(=O)(=O)O)C(OC8OC(C(=O)O)=C[C@H](O)C8OS(=O)(=O)O)C(O)C7NC(C)=O)[C@@H](O)C6O)C(O)C5NC(C)=O)[C@@H](O)C4O)C(O)C3NC(C)=O)[C@@H](O)C2O)C(O)C1NC(C)=O (some centres undefined)	–	–	–	–	·	·
CC1CCC(C(C)C)C(OC(=O)CSc2nc(N)cc(=O)[nH]2)C1 (centres undefined)	–	–	4.5µM	–	–	–
COc1ccc(-c2nc(-c3ccccc3)nc(Cl)c2C#N)cc1	–	?	?	–	–	–
O=C(COC(=O)CC1CC2CCC1C2)NC(=O)NCc1ccco1 (centres undefined)	–	–	14µM	–	–	–
CC1(C)CC(=O)c2sc(NC(=O)CN3CCOCC3)nc2C1	–	–	20µM	–	–	–
CCN(CC)C(=O)CC(c1ccccc1)c1ccco1 (centres undefined)	–	15.8µM	–	–	–	–
CC1=C(C(=O)Nc2ccccc2F)C(c2ccsc2)C2=C(CC(C)(C)CC2=O)N1 (centres undefined)	–	?	?	–	–	·
O=[N+]([O-])c1ccccc1S(=O)(=O)N1CCN(CC2CC3C=CC2C3)CC1 (centres undefined)	–	·	14.1µM	·	·	·
CC1(C)CC(CCC(=O)NC(=S)Nc2ccccc2Cl)C(=O)O1 (centres undefined)	–	·	12.6µM	·	·	·
CCC(C)NC(=O)Nc1ccc(Br)cc1 (centres undefined)	–	·	–	·	·	·
O=C(NCc1nc2ccccc2[nH]1)[C@H]1C[C@@H]1[C@H](NP(=O)(c1ccccc1)c1ccccc1)c1ccccc1	–	–	–	–	·	·
COc1ccc(/C=C/C(=O)c2c(O)cc(C)oc2=O)c(OC)c1	–	–	–	–	–	–
CCOC(=O)c1cc2c(ccn2-c2ccc(F)cc2)n1CC(=O)NC(C)(C)C	–	·	?	·	·	·
Cc1sc2nc(SCC(=O)NCc3cccs3)[nH]c(=O)c2c1C	–	25µM	–	–	–	–
O=C(CSc1nc2cc3ccccc3cc2[nH]1)Nc1cccc(C(F)(F)F)c1	·	·	·	·	·	–
CCCc1[nH]nc2c1C(c1cccc(OC(=O)c3ccco3)c1)C(C#N)=C(N)O2 (centres undefined)	–	–	8.9µM	–	–	–
COc1ccc(NS(=O)(=O)c2ccc3c(c2)n(C)c(=O)n3C)cc1	–	15.8µM	–	–	–	–
Cc1ccccc1NC(=O)CCSc1nnnn1-c1ccccc1	–	–	8.91µM	–	–	–
Cc1ccc(NC2=NCC(=O)N2Cc2ccc3c(c2)OCO3)c(C)c1	–	–	–	–	-99.6	–
COc1ccc(OC)c(C(C)NC(=O)Nc2cccc(C(C)=O)c2)c1 (centres undefined)	–	·	11.2µM	·	·	·
CCCC(=O)C1C(=O)CC(C)(C)C(c2cc(C)no2)C1=O (centres undefined)	–	–	–	–	–	–
C=CCOc1ccccc1/C=c1\sc2nc(=O)c(C)nn2c1=O	–	–	22.4µM	–	–	·
CC(C)(O)C#Cc1ccc(CN2CCCC(CO)(Cc3cccc(Cl)c3)C2)cc1 (centres undefined)	–	·	–	·	·	·
SMILES	IMPase Li cell	HPGD block	ALDH1A1 inh	12-hLO inh	PNC inhibitor	IMPase inh
CCCS(=O)(=O)c1nc(S(=O)(=O)c2ccc(C)cc2)c(NCCN2CCOCC2)s1	–	–	14.1µM	–	-106.7	–
O=S(=O)(c1ccccc1)N1CCN(c2nc3ccccc3s2)CC1	11µM	–	–	–	?	–
O=C(O)[C@H]1C(=CCO)O[C@H]2CC(=O)N12	–	–	?	–	·	·
O=C(NCc1cccs1)[C@@H]1CSC2c3ccccc3C(=O)N21 (some centres undefined)	–	–	–	–	–	–
O=C(CCNS(=O)(=O)c1cccc2nonc12)NC1CCCCCC1	–	·	25.1µM	·	·	·
Cc1ccc(NC(=O)c2c(NC(=O)c3ccccc3Cl)sc3c2CCC3)cc1	·	·	·	·	·	–
CCN1CCN(c2nc3c(c(=O)[nH]c(=O)n3C)n2CCSc2nc3ccccc3s2)CC1	–	–	–	–	–	–
N#CCCn1c(=O)c(-c2ccc(F)cc2)nc2cnc(N3CCNCC3)nc21	–	·	?	·	·	·
CCC(c1nnnn1Cc1ccco1)N(CCc1ccccc1)Cc1cc2cc(C)ccc2[nH]c1=O (centres undefined)	·	·	25µM	–	–	–
